The campaign covered roughly 5,500 compounds. About 2,000 (36%) were called active. Another 18% or so got no clear call; they are omitted. The list shows a part of the results. Values without a mark were called inactive. No stated cut-off is given here; in the data, active means normalized growth mostly below about 0.91 (no sharp cut-off); inconclusive means no clear call, values can overlap the other calls; inactive means mostly above about 0.92.
Experiment: chemical genetic growth profiling, strain panel (AID 1159580);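 further: tested at 20 µM; growth read once vehicle control cultures reached saturation at 30 °C; 1 = growth at the plate median or of vehicle wells; lower values mean less growth of the strain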
Conditions: growth OD
[1] = S. cerevisiae deletion strains, locus YDL101C, strain DUN1, hits give low values
[2] = S. cerevisiae deletion strains, locus YHR030C, strain SLT2, hits give low values

Q: With `O=C1/C(=C/c2ccc(Cl)cc2)COc2ccc(F)cc21` as the compound, how does the normalized growth (S. cerevisiae deletion strains, locus YAL013W, strain DEP1, hits give low values) read?
A: The normalized growth was 0.956.

Q: What about the normalized growth (S. cerevisiae deletion strains, locus YBR229C, strain ROT2, hits give low values) of the same compound?
A: Its normalized growth is 0.978.

Q: What about the normalized growth [1] of the same compound?
A: The normalized growth was 1.01.

Q: And the normalized growth (S. cerevisiae deletion strains, locus YDR150W, strain NUM1, hits give low values)?
A: Its normalized growth is 1.01.

Q: What about the normalized growth (S. cerevisiae deletion strains, locus YEL061C, strain CIN8, hits give low values) of the same compound?
A: The normalized growth was 0.934.

Q: And the normalized growth (S. cerevisiae deletion strains, locus YGR078C, strain PAC10, hits give low values)?
A: The normalized growth was 0.972.

Q: And the normalized growth (S. cerevisiae deletion strains, locus YGR229C, strain SMI1, hits give low values)?
A: The normalized growth was 0.951.

Q: And the normalized growth [2]?
A: Its normalized growth is 0.305 (active).

Q: And the normalized growth (S. cerevisiae deletion strains, locus YHR087W, strain rtc3, hits give low values)?
A: The normalized growth was 0.96.

Q: What about the normalized growth (S. cerevisiae deletion strains, locus YJR043C, strain POL32, hits give low values) of the same compound?
A: Its normalized growth is 0.977.

Q: What about the normalized growth (S. cerevisiae deletion strains, locus YJR075W, strain HOC1, hits give low values) of the same compound?
A: The normalized growth was 0.98.

Q: And the normalized growth (S. cerevisiae deletion strains, locus YLR039C, strain RIC1, hits give low values)?
A: Its normalized growth is 0.472 (active).

Q: And the normalized growth (S. cerevisiae deletion strains, locus YLR058C, strain SHM2 (second series), hits give low values)?
A: Its normalized growth is 0.959.

Q: And the normalized growth (S. cerevisiae deletion strains, locus YLR085C, strain ARP6, hits give low values)?
A: The normalized growth was 0.431 (active).

Q: What about the normalized growth (S. cerevisiae deletion strains, locus YLR262C, strain YPT6, hits give low values) of the same compound?
A: The normalized growth was 0.528 (active).

Q: And the normalized growth (S. cerevisiae deletion strains, locus YML094W, strain GIM5, hits give low values)?
A: The normalized growth was 0.941.

Q: What about the normalized growth (S. cerevisiae deletion strains, locus YMR219W, strain ESC1, hits give low values) of the same compound?
A: Its normalized growth is 0.963.

Q: What about the normalized growth (S. cerevisiae deletion strains, locus YMR263W, strain SAP30, hits give low values) of the same compound?
A: Its normalized growth is 0.942.

Q: And the normalized growth (S. cerevisiae deletion strains, locus YNL153C, strain GIM3, hits give low values)?
A: The normalized growth was 0.986.

Q: And the normalized growth (S. cerevisiae deletion strains, locus YNL298W, strain CLA4 (second series), hits give low values)?
A: The normalized growth was 0.83 (active).

Q: What about the normalized growth (S. cerevisiae deletion strains, locus YNL322C, strain KRE1, hits give low values) of the same compound?
A: Its normalized growth is 0.959.

Q: And the normalized growth (S. cerevisiae deletion strains, locus YNR030W, strain Alg12, hits give low values)?
A: Its normalized growth is 0.829 (active).

Q: And the normalized growth (S. cerevisiae deletion strains, locus YPL055C, strain LGE1, hits give low values)?
A: Its normalized growth is 0.963.

Q: And the normalized growth (S. cerevisiae deletion strains, locus YPL241C, strain CIN2, hits give low values)?
A: Its normalized growth is 0.704 (active).

Q: What about the normalized growth (S. cerevisiae deletion strains, locus YPR135W, strain CTF4, hits give low values) of the same compound?
A: Its normalized growth is 0.405 (active).

Q: And the normalized growth (S. cerevisiae strains, strain wild type, hits give low values)?
A: The normalized growth was 0.967.

Q: What does the source list for `O=C1/C(=C/c2ccc(C(F)(F)F)cc2)COc2ccccc21`?
A: normalized growth (S. cerevisiae deletion strains, locus YAR019C, strain CDC15, hits give low values): 0.937; normalized growth (S. cerevisiae deletion strains, locus YBL105C, strain PKC1, hits give low values): 0.924; normalized growth (S. cerevisiae deletion strains, locus YBR135W, strain CKS1, hits give low values): 0.92; normalized growth (S. cerevisiae deletion strains, locus YBR136W, strain MEC1, hits give low values): 0.924; normalized growth (S. cerevisiae deletion strains, locus YBR160W, strain CDC28, hits give low values): 0.926; normalized growth (S. cerevisiae deletion strains, locus YDL017W, strain CDC7, hits give low values): 0.926; normalized growth (S. cerevisiae deletion strains, locus YDL028C, strain MPS1, hits give low values): 0.925; normalized growth [1]: 0.946; normalized growth (S. cerevisiae deletion strains, locus YDL108W, strain KIN28, hits give low values): 0.923; normalized growth (S. cerevisiae deletion strains, locus YDL132W, strain cdc53, hits give low values): 0.934; normalized growth (S. cerevisiae deletion strains, locus YDL214C, strain PRR2, hits give low values): 0.936; normalized growth (S. cerevisiae deletion strains, locus YDR052C, strain DBF4, hits give low values): 0.931; normalized growth (S. cerevisiae deletion strains, locus YDR054C, strain cdc34, hits give low values): 0.931; normalized growth (S. cerevisiae deletion strains, locus YDR226W, strain ADK1, hits give low values): 0.925; normalized growth (S. cerevisiae deletion strains, locus YDR477W, strain SNF1, hits give low values): 0.914; normalized growth (S. cerevisiae deletion strains, locus YER123W, strain YCK3, hits give low values): 0.886; normalized growth (S. cerevisiae deletion strains, locus YER133W, strain GLC7, hits give low values): 0.913; normalized growth (S. cerevisiae deletion strains, locus YFL009W, strain cdc4, hits give low values): 0.926; normalized growth (S. cerevisiae deletion strains, locus YFL029C, strain CAK1, hits give low values): 0.927; normalized growth (S. cerevisiae deletion strains, locus YFR003C, strain YPI1, hits give low values): 0.93; normalized growth (S. cerevisiae deletion strains, locus YFR019W, strain FAB1, hits give low values): 0.953; normalized growth (S. cerevisiae deletion strains, locus YFR028C, strain CDC14, hits give low values): 0.961; normalized growth (S. cerevisiae deletion strains, locus YGR040W, strain KSS1, hits give low values): 0.894; normalized growth (S. cerevisiae deletion strains, locus YGR052W, strain FMP48, hits give low values): 0.953; normalized growth (S. cerevisiae deletion strains, locus YGR092W, strain DBF2, hits give low values): 0.719; normalized growth [2]: 0.824 (active); normalized growth (S. cerevisiae deletion strains, locus YHR079C, strain IRE1, hits give low values): 0.888; normalized growth (S. cerevisiae deletion strains, locus YHR082C, strain KSP1, hits give low values): 0.85; normalized growth (S. cerevisiae deletion strains, locus YHR205W, strain SCH9, hits give low values): 0.784; normalized growth (S. cerevisiae deletion strains, locus YIL147C, strain SLN1, hits give low values): 0.917; normalized growth (S. cerevisiae deletion strains, locus YJL095W, strain BCK1, hits give low values): 0.901; normalized growth (S. cerevisiae deletion strains, locus YJL128C, strain PBS2, hits give low values): 0.896; normalized growth (S. cerevisiae deletion strains, locus YJL157C, strain FAR1, hits give low values): 0.92; normalized growth (S. cerevisiae deletion strains, locus YJR016C, strain ILV3, hits give low values): 0.929; normalized growth (S. cerevisiae deletion strains, locus YJR066W, strain TOR1 (second series), hits give low values): 0.976; normalized growth (S. cerevisiae deletion strains, locus YJR066W, strain TOR1, hits give low values): 0.817; normalized growth (S. cerevisiae deletion strains, locus YKL048C, strain ELM1, hits give low values): 0.897; normalized growth (S. cerevisiae deletion strains, locus YKL067W, strain YNK1, hits give low values): 0.938; normalized growth (S. cerevisiae deletion strains, locus YKL101W, strain HSL1, hits give low values): 0.906; normalized growth (S. cerevisiae deletion strains, locus YKL193C, strain SDS22, hits give low values): 0.93; normalized growth (S. cerevisiae deletion strains, locus YKL203C, strain TOR2, hits give low values): 0.921; normalized growth (S. cerevisiae deletion strains, locus YLR113W, strain HOG1, hits give low values): 0.823 (active); normalized growth (S. cerevisiae deletion strains, locus YLR133W, strain CKI1, hits give low values): 0.916; normalized growth (S. cerevisiae deletion strains, locus YLR403W, strain SFP1, hits give low values): 0.846; normalized growth (S. cerevisiae deletion strains, locus YML070W, strain DAK1, hits give low values): 0.922; normalized growth (S. cerevisiae deletion strains, locus YMR001C, strain CDC5, hits give low values): 0.918; normalized growth (S. cerevisiae deletion strains, locus YMR205C, strain PFK2 (second series), hits give low values): 0.889; normalized growth (S. cerevisiae deletion strains, locus YMR277W, strain FCP1, hits give low values): 0.933; normalized growth (S. cerevisiae deletion strains, locus YNL006W, strain LST8, hits give low values): 0.948; normalized growth (S. cerevisiae deletion strains, locus YNL020C, strain ARK1, hits give low values): 0.881; normalized growth (S. cerevisiae deletion strains, locus YNL161W, strain CBK1, hits give low values): 0.936; normalized growth (S. cerevisiae deletion strains, locus YNL183C, strain NPR1, hits give low values): 0.88; normalized growth (S. cerevisiae deletion strains, locus YNL207W, strain RIO2, hits give low values): 0.925; normalized growth (S. cerevisiae deletion strains, locus YNL222W, strain SSU72, hits give low values): 0.938; normalized growth (S. cerevisiae deletion strains, locus YNL307C, strain MCK1 (second series), hits give low values): 0.861; normalized growth (S. cerevisiae deletion strains, locus YOL078W, strain AVO1, hits give low values): 0.931; normalized growth (S. cerevisiae deletion strains, locus YOL136C, strain PFK27, hits give low values): 0.913; normalized growth (S. cerevisiae deletion strains, locus YOR061W, strain CKA2, hits give low values): 0.879; normalized growth (S. cerevisiae deletion strains, locus YOR119C, strain RIO1, hits give low values): 0.868; normalized growth (S. cerevisiae deletion strains, locus YOR231W, strain MKK1, hits give low values): 0.916; normalized growth (S. cerevisiae deletion strains, locus YOR329C, strain SCD5, hits give low values): 0.931; normalized growth (S. cerevisiae deletion strains, locus YPL031C, strain PHO85, hits give low values): 0.897; normalized growth (S. cerevisiae deletion strains, locus YPL153C, strain RAD53, hits give low values): 0.93; normalized growth (S. cerevisiae deletion strains, locus YPL204W, strain HRR25, hits give low values): 0.921; normalized growth (S. cerevisiae deletion strains, locus YPL209C, strain IPL1, hits give low values): 0.932; normalized growth (S. cerevisiae deletion strains, locus YPL256C, strain CLN2, hits give low values): 0.852 (active); normalized growth (S. cerevisiae deletion strains, locus YPR025C, strain CCL1, hits give low values): 0.925; normalized growth (S. cerevisiae deletion strains, locus YPR106W, strain ISR1, hits give low values): 0.959; normalized growth (S. cerevisiae deletion strains, locus YPR111W, strain DBF20, hits give low values): 0.946; normalized growth (S. cerevisiae deletion strains, strain NNK1, hits give low values): 0.91; normalized growth (S. cerevisiae deletion strains, strain TSCII, hits give low values): 0.932
